Source: the supplement of paper PMC3334620
Whole data set: some 33,000 sequences, median “E-score (-0.5 to 0.5)” near -8e-05, cut for the highest 2% near 0.23. Only a selection was taken, and the highest values are over-represented in it overall.

target: T1, Nrg2 (UniProt P38082); test: PBM E-score (8-mer binding enrichment) (E-score (-0.5 to 0.5)); higher = stronger / more preferred TF binding; conditions: protein concentration: 100 nM; construct: GST-full length
T1 sequence: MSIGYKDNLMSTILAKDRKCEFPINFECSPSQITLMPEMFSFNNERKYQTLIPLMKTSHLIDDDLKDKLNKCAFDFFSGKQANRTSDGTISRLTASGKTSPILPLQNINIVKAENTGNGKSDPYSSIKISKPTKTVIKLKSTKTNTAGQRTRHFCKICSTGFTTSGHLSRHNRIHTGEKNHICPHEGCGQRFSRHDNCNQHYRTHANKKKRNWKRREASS
Outline: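 Bound GST-tagged yeast transcription factors, applied at about 100-200 nM to double-stranded universal all-10-mer Agilent arrays, were detected with fluorescent anti-GST. Scans were normalised with masliner. A modified Wilcoxon-Mann-Whitney statistic, the E-score, was assigned to each ungapped eight-base word pooled with its reverse complement by the Universal PBM Analysis Suite.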

Sequence | PBM E-score
CTACTGAG | -0.00592
CTATATTA | 0.229
CAAACTCC | 0.0622
CGGGAATA | 0.0776
GCGCGCGA | 0.251
GAGACCAA | 0.241
GACAACCA | 0.122
ACAATACT | 0.241
AGCGCTTA | 0.131
GTTTGCGA | 0.0803
GTTCGAAC | 0.233
ATTGTTTG | 0.18
CTATATAC | 0.238
CATATTAA | 0.129
GGTTATGA | -0.0752
AGTAGTTA | 0.0579
AAAATTCA | 0.199
AATGCACC | 0.0152
CTACAAAG | 0.116
TATCAACA | 0.0479
ACAACACA | 0.0869
CCCGACAA | 0.261
AGGGTCCC | 0.397
AGGGTCAG | -0.102
CCTAACTC | -0.0633
AGGGTCCA | 0.439

Sequence | PBM E-score
ATACGCAG | -0.235
AGGGTCTG | 0.216
GATTCGAA | 0.256
AACGAAAC | 0.117
CGCGTTTA | 0.0535
ACGACGTA | -0.166
ATATACTA | 0.307
CTCTGCAG | -0.0279
AACTTTGA | -0.0178
ACCCCTAG | 0.153
CCAGGGAC | 0.366
GGCGACCA | -0.146
AGCGGCCT | -0.275
ACAAAACC | 0.246
AAAACTTA | 0.0488
GATCTCGC | 0.144
CTATCCGA | -0.04
TATCCCAA | -0.005
ATTATTCA | 0.23
ATCAAAAA | 0.237
CCCTGTGA | 0.059
CAGGGACA | 0.371
CGAAGACC | 0.0649
ATCGAGCC | -0.103
CGTTAAAC | 0.0981
CCACTGTA | 0.064

Sequence | PBM E-score
AACTTATA | 0.145
GTCCGCGA | -0.0693
GGAACAAC | 0.133
CGTTTGAA | 0.00719
AGTCGACC | -0.0853
CCCGCGCG | 0.178
CCCTGAAG | 0.208
ACAGTGGT | 0.0526
AATTAATT | -0.112
ATTTACTC | 0.271
AACCTCTA | -0.1
CATTGCAG | 0.0963
AGTGGTCA | -0.145
GCAAACGA | 0.0657
ACCGACAC | -0.0406
AACAAAGT | 0.26
CGGCCTTA | 0.0601
AAATGAAC | 0.0486
GATAAATC | 0.023
CTAAAAGA | -0.198
AAATATAC | 0.0852
ACCCAGGA | -0.227
CATCTAAC | -0.152
CTGGAATC | -0.164
ATTTCGTA | 0.0258
AGGGTTAC | -0.14

Sequence | PBM E-score
GTCAGGCA | -0.108
AGTATAAC | -0.131
CCCTCGAG | 0.143
TAATTATA | 0.319
AAATAATC | 0.0163
AACCCCGG | 0.0231
GTAATCGA | 0.154
CGGGGCCC | 0.221
AGCTATGG | -0.0356
CCTGAAGG | -0.0247
CGCGAACA | 0.264
ACAGCTGC | -0.0727
CCTGATAC | 0.229
ATCAATTA | 0.271
GGGGACTA | -0.0994
AAAATATA | 0.00189
GCCCCTTA | 0.114
ACAAGATA | 0.103
TATAGACA | 0.0604
CAGCAGCC | 0.0863
AATACAAG | 0.296
AAGAGAAA | 0.0319
AGGTCCAA | -0.0549
GACGGATC | -0.153
CGCGACAA | 0.308
AGGACCCT | 0.369

Sequence | PBM E-score
AATTGCAA | 0.0259
CAAATGGA | -0.0362
AGTACTAC | 0.118
AAAATCAT | -0.0452
ATTCGCGC | 0.159
ACAGGGAT | 0.295
AACGGCAA | 0.156
ATATTATA | 0.0282
AGCAAAGA | -0.0188
CAATTCGG | 0.0993
ATATGATA | 0.249
CGACCCTA | 0.109
CAGGGTTA | 0.0393
CAAATGAC | 0.0271
AGCGTCGC | -0.0577
ACTATGAG | -0.0885
ATTAGTTG | 0.256
CCGGGCGA | -0.0266
ATCAATTG | 0.15
ATCGATTA | 0.0753
GAGTAATA | 0.232
TCCTAAAA | -0.251
CGAATCAA | 0.22
CTATACAA | -0.0419
ATCCCGCG | 0.294
ATTAGTAA | 0.245

Sequence | PBM E-score
ATAATACG | 0.18
ATGCAAGC | 0.0922
TCTCTAAA | -0.134
ATATAAAG | 0.0638
CGAACAAC | 0.152
ATCAACCG | 0.0105
ATCCTTGC | -0.0413
AGGGTTCC | 0.189
CTTGCAAC | 0.124
AACCCGCC | 0.00993
CATGTTGC | -0.0978
AAAGATAG | -0.188
GATAATTA | 0.0635
TCTTCTAA | -0.0126
GTTGATAA | 0.232
GCGGGTCC | -0.0518
GCCGCCAC | -0.231
AATGCAAT | -0.287
CTAAATTA | 0.127
ACCCTGCA | 0.376
GAATAACA | 0.265
TGGATAAA | 0.0491
TCATATCA | 0.0508
CGGACGAA | 0.233
ATTTACAA | 0.0879
TGCCAACA | 0.0266

Sequence | PBM E-score
GGCGGGCA | -0.0772
AACCTCGA | 0.0566
GCTCGAGC | 0.24
ATTTCGCC | 0.0633
AAATTCCA | 0.254
CTCCCTGA | 0.0641
GATTAATA | 0.29
CGAAGTTC | 0.0952
ATGAAGTG | 0.235
CAAGCGCC | -0.196
AGTAGTAT | 0.114
ATGAGATC | 0.0358
CGAGTGCA | 0.0846
GAACTAGA | 0.0203
AAAACCTA | 0.0556
CCCTGGAA | 0.0405
CGAAAACA | 0.0723
CCTTTAGA | -0.136
ATCGGAAA | 0.0359
GTATGATA | 0.281
ATATAGTG | 0.241
GAGACAGA | 0.14
AAGATCTT | -0.0257
AGCTTTCG | -0.106
AGAGATTC | 0.0502
GCGATACA | -0.00403

Sequence | PBM E-score
GTAATTGA | 0.00642
CCATCCTC | -0.111
AGATTGCG | 0.00885
GATATGGA | 0.259
TCTTTGAA | -0.105
AGGGTACA | 0.181
CCGCGCCG | -0.0754
CAGGACTG | -0.241
ACGAATTG | 0.0986
AACCTGGA | -0.00995
GGACGTCA | 0.00109
CTGAGACA | 0.0347
CTATGGCA | -0.0101
CGGGTTTA | 0.104
CTATTCAA | 0.0974
GAGATACC | 0.127
GAAACACC | 0.0146
CAGAGCGC | -0.213
TACAAACA | 0.243
